Source: PubChem
Shown is part of a subset that was picked to be rich in hits.
Pf Dd2 inh = blocks in vitro growth of P. falciparum Dd2; 4.3% of 120,000 active; P. falciparum Dd2 growth, SYBR Green, 72 h; Potency, µM (series often up to 28.9 µM), most hits filed as inhibitors; active means well fitted inhibition curve with a large enough effect; further: nearly all actives have a fitted effect of over 65% in size
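Readout: SYBR Green fluorescence, 485 nm excitation, 535 nm emission, after ~16 h lysis at 37C. Before that, Dd2-infected red cells (2.5% hematocrit) grew 72 h with compound, 29 uM top final concentration.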
A number is an active result; n = inactive; [ ] = dose if it differs, or a comment.

SMILES	Pf Dd2 inh
COc1ccc(-c2nnc3n2CCN(C(C)=O)C3)cc1	n
O=C(NCC(c1ccc2c(c1)OCO2)N1CCN(c2ccc(F)cc2)CC1)c1cccc([N+](=O)[O-])c1 (centres undefined)	n
Cc1ccoc1-c1nc2ccncc2[nH]1	n
CCOC(=O)C1CCN(S(=O)(=O)c2cc3c4c(c2)C(C)C(=O)N4CCC3)CC1 (centres undefined)	n
CN(C)Cc1nnc(C2CC(NC(=O)CSCC3CC3)C2)n1C (centres undefined)	n
NCCn1cc(C(=O)N(Cc2ccccn2)CC2CCCO2)nn1 (centres undefined)	n
CCOc1ccc(-c2nonc2NC(=O)c2ccco2)cc1	n
COc1ccc(-c2c(C)c3ccc(O)c(CN4CCCC(C)C4)c3oc2=O)cc1OC (centres undefined)	11.2µM
COCC1CN(C2CCC2)CC12CCN(C(=O)Cn1cccn1)CC2 (centres undefined)	n
COCCNc1ncccc1-c1noc([C@@H]2CCCN2C2CCOCC2)n1	n
Cc1ccccc1C(=O)Nc1nc2c(s1)CC(C(C)(C)C)CC2 (centres undefined)	5.6µM
CCOC(=O)c1cnc2ccc(OCC)cc2c1Nc1cc(Cl)c(OC)cc1OC	n
O=C(O)C1=NOC2CN([S+](=O)([O-])c3ccccc3)CC12 (centres undefined)	n
COCc1cc(C[C@@H]2C[C@H](NC(=O)CC(C)(C)C)C2(C)C)no1	n
O=C(Nc1ccc(F)c(F)c1)c1cc(S(=O)(=O)N2CCc3ccccc32)ccc1F	n
Cc1ncoc1C(=O)N1CCC(N2CC(OCC3CC3)C23CCOCC3)CC1 (centres undefined)	n
Cn1cccc1CN1CCC2(C1)NC(=O)c1ccccc1CO2 (centres undefined)	n
COCCNC(=O)[C@@H]1C[C@H](Oc2cccnc2)CN1C(=O)c1ccccn1	n
COc1ccc(N2C(=O)[C@@H]3[C@@H](CCN3C(=O)C(C)(C)C)N(Cc3ccccc3)C2=O)cc1	n
Cc1cccc(CN2C(=O)CN=C(c3ccccc3)c3ccccc32)c1	n
COc1cccc(Cn2c(=O)n(CC3CCC(C(=O)N4CCOCC4)CC3)c(=O)c3sccc32)c1 (centres undefined)	8.91µM
O=C(c1ccc2c(c1)OCO2)N1CCCC2(CNc3ccccc3[S+](=O)([O-])N2)C1 (centres undefined)	n
CCOC(=O)c1ccc(N2C(=O)c3n[nH]c(C)c3C2c2ccc(C(C)C)cc2)cc1 (centres undefined)	n
Cc1noc([C@@H]2CC(F)(F)CN2C(=O)c2cc(C)oc2C)n1	n
Cc1cc(F)ccc1NC(=O)c1sc2nc(-c3cccs3)ccc2c1N	n
SMILES	Pf Dd2 inh
COc1ccc(C(=O)NC2CCN(c3cn[nH]c(=O)c3)CC2)cc1F	n
CC(C(=O)NCC1CC1)N1C(=O)COc2ccc(C(=O)COc3ccccc3Cl)cc21 (centres undefined)	n
COCC(=O)N[C@H]1C[C@@H](Cc2cc(-c3ccccc3)on2)C1(C)C	7.94µM
O=C([C@H]1CCC[C@@H](O)C1)N1CCN(C2Cc3ccccc3C2)CC1	n
Cc1cc2c(cc1C)NC(CC(=O)Nc1cccc(C)c1C)C(=O)N2 (centres undefined)	3.16µM
O=C(Cc1ccccc1)N1CCC(c2n[nH]c(=O)n2Cc2ccc(F)cc2)CC1	n
c1cc2nc(C3CCCCN3)[nH]c2cn1 (centres undefined)	n
CN(C(=O)Cc1ccsc1)C1CCc2nn(C)c(=O)n2CC1 (centres undefined)	n
CN1CCc2c(sc(NC(=O)CSc3ccc(F)cc3)c2-c2nc3ccccc3s2)C1	13µM
c1cncc(-c2cnc([C@@H]3COCCN3Cc3ncc[nH]3)[nH]2)c1	n
CN(C)Cc1cn(C[C@H]2C[C@@H](NC(=O)c3ccc4c(c3)OCO4)[C@H](O)[C@@H]2O)nn1	n
Nc1c(C(=O)Nc2ccc(OC(F)(F)F)cc2)sc2nc(-c3ccncc3)ccc12	n
Cc1ccc(-c2cc(C(=O)N3CCN(S(=O)(=O)c4ccc(Br)s4)CC3)[nH]n2)c(C)c1	13µM
C[S+](=O)([O-])N1CCC2(CC1)C(=NC1CCCC1)NC(=O)N2c1cc(F)cc(F)c1	n
O=C1CCCN1CCCn1ccnc1-c1cc2n(n1)CCCNC2	n
COCc1cc(=O)n(CC(=O)Nc2ccccc2OC)c(N2CCOCC2)n1	n
COc1ccc(-c2nnc([C@H]3CCN(C(=O)c4ccc(OC)c(OC)c4)C3)o2)cc1	n
CC(=O)c1cc(CC(=O)N[C@@H]2COCC[C@@H]2OCc2ccccc2)cs1	n
COc1cc2c(cc1OCc1ccccc1)NC(=O)C21CCN(Cc2ccccc2)CC1	n
COc1ccccc1NC(=O)c1sc2nc(C)c(C(=O)Nc3ccc(C)cc3C)c(-c3ccc(C)o3)c2c1N	11µM
Cc1ccc(NC(=O)c2c(C)nc3sc(C(=O)Nc4ccc(F)cc4)c(N)c3c2-c2ccc(C)o2)c(C)c1	3.5µM
Cn1nc(-c2ccccc2)cc1[C@H]1CN2CC[C@H]1C[C@@H]2CNS(=O)(=O)c1cccs1	n
O=C(C1CCC1)N1CCCC(Cc2nc(C3CCOCC3)no2)C1 (centres undefined)	n
CN1CCCC(CN(CCc2ccccc2)C(=O)c2cc[n+]([O-])cc2)C1 (centres undefined)	n
CN(C)c1ccc(CN2CCCC3(C2)C(=NC2CCCCC2)NC(=O)N3c2cc(F)cc(F)c2)cc1 (centres undefined)	5.6µM
SMILES	Pf Dd2 inh
COc1ccc(CN2C(=O)[C@@H]3C[C@@H](CN3C)Oc3ccccc32)cc1	n
O=C1NC(=NC2CCCC2)C2(CCN([S+](=O)([O-])c3ccccc3)C2)N1c1cc(F)cc(F)c1 (centres undefined)	n
CC(Oc1ccccc1)C(=O)N1CCCC(n2cc(-c3nc(C4CC4)no3)nn2)C1 (centres undefined)	n
COc1ccc(-c2cccc3c2CCNC3)cc1OC	11.2µM
COc1ccc(NC(=O)N2CCN(Cc3nc4ccc(C)cc4o3)CC2)cc1OC	n
O=C(c1cc(-c2ccc(Cl)cc2)n[nH]1)N1CCN(S(=O)(=O)c2ccc(Br)s2)CC1	n
CCOC(=O)c1ccc(N2C(=O)c3n[nH]c(-c4cccs4)c3C2c2cccc(F)c2)cc1 (centres undefined)	7.94µM
COCCN1CCC(C(=O)Nc2ccc(Oc3ccccc3F)cc2)CC1	12.6µM
COCc1nc(C2CCCN(C(=O)c3ccoc3)C2)no1 (centres undefined)	n
COc1ccc(S(=O)(=O)NC[C@H]2O[C@@H](CO)[C@@H](O)[C@H]2N2CCCC2)cc1	n
c1coc(-c2nc(C3CCOC3)nn2C2Cc3ccccc3C2)c1 (centres undefined)	n
COCC(=O)N[C@H]1C[C@@H](Cc2cc(CN(C)Cc3ccccc3)on2)C1(C)C	8.91µM
CNC(=O)c1noc([C@@H]2CC(F)(F)CN2C(=O)c2cccc(C)c2)n1	n
CCOc1ccc(C(=O)NCC(c2ccc3c(c2)OCO3)N2CCOCC2)cc1 (centres undefined)	n[0.594 µM]
COc1ccccc1NC(=O)Cn1nc2c(cc1=O)CN(C(C)=O)CC2	n
CN(C)c1ccc(Nc2nc3ccccc3n3nnnc23)cc1	7.9µM
